Our source for the Potency values is PubChem BioAssay (Tox21).

The nature of assay [1]: qHTS assay to identify aromatase inhibitors - cell viability counter screen (AID 743084).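 Also: cells stimulated with testosterone during compound exposure; nearly all actives have a fitted effect of over 55% in size.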 Also: potency is read from the fitted curve at half-maximal effect.
Assay [2] has as its target Aryl hydrocarbon receptor (Homo sapiens) (UniProt P35869). Nature of the assay: qHTS assay to identify small molecule that activate the aryl hydrocarbon receptor (AhR) signaling pathway (AID 743085). Also: nearly all actives have a fitted effect of over 15% in size. Also: potency is read from the fitted curve at half-maximal effect.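 As to activation: HG2L7.5c1 human HepG2 liver cells with stably integrated DRE-driven firefly reporter; series mostly up to about 70 µM.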 The method in brief:
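Luminescence read-out: ONE-Glo reagent, 30 min at room temperature, in HG2L7.5c1 HepG2 reporter cells treated 24 h at 37C. Viability was measured beforehand by CellTiter-Fluor fluorescence after 30 min at 37C.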

The nature of assay [3]: qHTS assay to identify small molecule that activate the aryl hydrocarbon receptor (AhR) signaling pathway - cell viability counter screen (AID 743086). Also: nearly all actives have a fitted effect of over 45% in size. Also: potency is read from the fitted curve at half-maximal effect. In short, it runs like this: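 HepG2-AhR-luc (HG2L7.5c1) cells, 4000/well, were preincubated 5 h at 37C, exposed to compound in qHTS format for 24 hr at 37C, then given CellTiter-Fluor for 30 min; viability was read as fluorescence in the reporter wells.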

For assay [4], the target named is Peroxisome proliferator-activated receptor gamma (Homo sapiens) (UniProt P37231). Nature of the assay: qHTS assay to identify small molecule agonists of the peroxisome proliferator-activated receptor gamma (PPARg) signaling pathway (AID 743094; active = well fitted activation curve with a large enough effect in the signal ratio in the repeat runs, not every such curve was filed as active; the % refers to the signal ratio). The method in brief:
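Beta-lactamase FRET fluorescence was the read-out after a 1 h room-temperature substrate step, following 17 h compound treatment at 37C of HEK293H cells expressing a UAS-driven bla reporter responsive to PPARg.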

A short description of assay [5]: qHTS assay for small molecule agonists of the antioxidant response element (ARE) signaling pathway (AID 743202; active = well fitted activation curve with a large enough effect in the signal ratio in the repeat runs, not every such curve was filed as active; the % refers to the signal ratio; also: potency is read from the fitted curve at half-maximal effect). The method in brief:
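Compounds delivered in DMSO to ARE-bla HepG2 cells (2,000 cells/well, pre-incubated 5 h) and left 16 h at 37 C. LiveBLAzer B/G FRET substrate then added for 2 h at RT before fluorescence reading.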

Assay [6] can be described thus: qHTS assay for small molecule agonists of the antioxidant response element (ARE) signaling pathway - cell viability counter screen (AID 743203; calls by dose curve; also: nearly all actives have a fitted effect of over 55% in size; also: potency is read from the fitted curve at half-maximal effect). In short, it runs like this: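 HepG2 cells carrying ARE-driven beta-lactamase; 2,000 cells/well; 5 hrs plating; compound pinned from DMSO; 16 hrs 37C/5% CO2; CellTiter-Glo added; 30 min RT; luminescence.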
Assay [7] is described as follows: qHTS assay for small molecule activators of the heat shock response signaling pathway - cell viability counter screen (AID 743209). Also: nearly all actives have a fitted effect of over 50% in size. Also: potency is read from the fitted curve at half-maximal effect. The method in brief:
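Luminescence from CellTiter-Glo, added after the beta-lactamase FRET read, gave the viability signal. Cells were HSE-bla HeLa treated with DMSO-dissolved compounds for 5 h at 37 C following overnight plating.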

The nature of assay [8]: qHTS assay to identify small molecule antagonists of the peroxisome proliferator-activated receptor gamma (PPARg) signaling pathway - cell viability counter screen (AID 743194). Also: nearly all actives have a fitted effect of over 55% in size. Also: potency is read from the fitted curve at half-maximal effect. The method in brief: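 PPARg-UAS-bla HEK293H cells were plated, rested 5 h at 37 C, then treated with compounds plus rosiglitazone (50 nM final) for 17 h at 37 C; viability was then read by CellTiter-Glo luminescence after 30 min at room temperature.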

For assay [9], the target named is Peroxisome proliferator-activated receptor gamma (Homo sapiens) (UniProt P37231). Briefly: qHTS assay to identify small molecule antagonists of the peroxisome proliferator-activated receptor gamma (PPARg) signaling pathway (AID 743191; calls by dose curve; also: nearly all actives have a fitted effect of over 30% in size; also: potency is read from the fitted curve at half-maximal effect). The method in brief: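 GeneBLAzer PPARg UAS-bla HEK293H cells carrying a UAS-driven beta-lactamase reporter were plated at 3000 cells/well, preincubated 5 h at 37C, then given compound for 17 h at 37C; LiveBLAzer B/G FRET substrate was read after 1 h at room temperature.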

A short description of assay [10]: qHTS assay for small molecule activators of the heat shock response signaling pathway (AID 743210; active = well fitted activation curve with a large enough effect in the signal ratio in the repeat runs, with a control signal flat, not every such curve was filed as active; the % refers to the signal ratio;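 also: HeLa cells with beta-lactamase reporter driven by heat shock elements; series mostly up to about 63 µM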). In short, it runs like this: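 Reporter gene assay: HeLa cells stably bearing an HSE-bla construct, compound treatment 5 h at 37 C, LiveBLAzer substrate 2.5 h at RT, fluorescence intensity.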

The structures appear in SMILES notation. Several values for one entry are separate records, joined by “and”; a condition that tells them apart may be missing. Equal values may be shown once. Records with an inconclusive call do not appear. More than one record can exist for a structure, and the calls need not agree. Activity calls are given as the source filed them. Unless noted, calls follow the shape of the dose curve; as a rule, active = well fitted curve in the direction sought with a large enough effect in the repeat runs; inconclusive = weak or mixed curves; inactive = no such curve, though single readings can be large; an effect the other way counts as inactive or inconclusive.

Sequence of Aryl hydrocarbon receptor (Homo sapiens) (P35869 whole entry, looked up): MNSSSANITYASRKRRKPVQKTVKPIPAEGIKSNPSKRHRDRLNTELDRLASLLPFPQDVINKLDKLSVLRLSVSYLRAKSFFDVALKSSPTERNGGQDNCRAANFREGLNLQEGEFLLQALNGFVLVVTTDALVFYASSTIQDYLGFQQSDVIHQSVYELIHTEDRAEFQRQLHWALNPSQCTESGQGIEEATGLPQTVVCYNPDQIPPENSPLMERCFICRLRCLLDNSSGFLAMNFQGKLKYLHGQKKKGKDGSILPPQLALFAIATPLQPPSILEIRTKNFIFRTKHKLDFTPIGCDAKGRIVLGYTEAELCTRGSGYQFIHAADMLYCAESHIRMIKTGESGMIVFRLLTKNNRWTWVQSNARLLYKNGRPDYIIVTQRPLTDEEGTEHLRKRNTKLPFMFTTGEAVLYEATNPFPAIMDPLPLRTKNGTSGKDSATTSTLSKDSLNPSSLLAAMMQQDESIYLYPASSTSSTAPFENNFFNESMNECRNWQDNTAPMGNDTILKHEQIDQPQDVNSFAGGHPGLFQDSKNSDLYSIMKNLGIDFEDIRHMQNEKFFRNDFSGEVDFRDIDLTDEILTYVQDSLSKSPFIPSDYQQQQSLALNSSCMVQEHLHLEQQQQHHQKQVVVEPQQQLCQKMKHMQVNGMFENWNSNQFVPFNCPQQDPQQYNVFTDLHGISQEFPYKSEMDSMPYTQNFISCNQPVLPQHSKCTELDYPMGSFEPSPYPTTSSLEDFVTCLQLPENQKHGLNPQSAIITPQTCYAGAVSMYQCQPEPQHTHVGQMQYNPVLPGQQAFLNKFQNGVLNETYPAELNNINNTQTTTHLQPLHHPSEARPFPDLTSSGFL
Sequence of Peroxisome proliferator-activated receptor gamma (Homo sapiens) (P37231 whole entry, looked up): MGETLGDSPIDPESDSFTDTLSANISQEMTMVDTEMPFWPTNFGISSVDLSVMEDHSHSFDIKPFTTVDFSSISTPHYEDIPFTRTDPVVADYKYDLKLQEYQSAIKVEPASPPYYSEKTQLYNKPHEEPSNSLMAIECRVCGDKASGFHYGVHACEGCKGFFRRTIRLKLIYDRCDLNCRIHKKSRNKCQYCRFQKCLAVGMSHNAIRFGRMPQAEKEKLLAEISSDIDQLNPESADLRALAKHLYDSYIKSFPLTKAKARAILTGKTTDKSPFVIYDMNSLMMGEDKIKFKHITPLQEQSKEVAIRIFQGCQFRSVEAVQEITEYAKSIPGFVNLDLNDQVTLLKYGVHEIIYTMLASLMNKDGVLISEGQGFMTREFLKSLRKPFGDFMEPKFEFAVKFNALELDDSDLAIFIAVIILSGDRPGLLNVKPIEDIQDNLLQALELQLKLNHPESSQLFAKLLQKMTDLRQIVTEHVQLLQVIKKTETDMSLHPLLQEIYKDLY

On to `CCCC/C=C/CCCCO`, for which the Potency entry in assay [1], in assay [2], in assay [3], in [4], in [5] and in assay [6] was “inactive” in each case. In addition, the Potency result in assay [7] is “inactive”.

Turning to `C[C@@H](NCCCc1cccc(C(F)(F)F)c1)c1cccc2ccccc12`, the Potency was 21.1 µM (active) in [1], 29.8 µM (active) in assay [3], 26.6 µM (active) in assay [8] and 29.8 µM (active) in assay [6]. In assay [2], the Potency entry is “inactive”.

With `Fc1ccc(C(c2ccc(F)cc2)N2CCN(C/C=C/c3ccccc3)CC2)cc1`, the Potency entry in assay [1], in assay [2], in assay [3] and in [9] was “inactive” throughout.

As to `O=Cc1cc(O)ccc1Br`, the Potency result in assay [1], in assay [2], in [3], in assay [4] and in assay [6] was “inactive” in each case.

As to `CC(=O)N1CCN(c2ccc(OC[C@H]3CO[C@](Cn4ccnc4)(c4ccc(Cl)cc4Cl)O3)cc2)CC1`, the Potency result in assay [1] is “inactive and 61.1 µM (active)”; in assay [2], 6.68 µM (active); in assay [3], “inactive and 27.3 µM (active)”; in [8], 43.6 µM (active); in assay [6], 61.1 µM (active).

Regarding `Cc1cc(O)c2ccccc2c1O`, the Potency result in assay [1], in [3] and in assay [4] was “inactive” each time. Further, the Potency in assay [2] is 9.44 µM (active); in assay [8], 10.6 µM (active); in assay [6], 13.3 µM (active); in assay [7], 9.44 µM (active).

With `CC(C)c1ccc2c(c1)CC[C@H]1[C@](C)(CN)CCC[C@]21C`, the Potency in [1] is 24.3 µM (active); in [3], 54.5 µM (active); in assay [8] it was 11 µM (active); in [6], 6.86 µM (active). Moreover, the Potency entry in [2] is “inactive”.

As to `CCN1/C(=C/C=C/c2sc3ccccc3[n+]2CC)Sc2ccccc21`, the Potency in [1] is 5.96 µM (active); in assay [2], 2.66 µM (active); in assay [3] it was 6.68 µM (active); in [8], 14.6 µM (active); in assay [5] it was 1.16 µM (active); in assay [6], 13 µM (active). Moreover, the Potency in assay [7] was 13 µM (active).

For the compound `CN(C)c1ccc(SC#N)cc1`, the Potency result in assay [1], in assay [2], in assay [3], in assay [4], in [6] and in [7] was “inactive” in each case.

Take `CC(C)(C)NC(=O)[C@@H]1C[C@@H]2CCCC[C@@H]2CN1C[C@@H](O)[C@H](Cc1ccccc1)NC(=O)[C@H](CC(N)=O)NC(=O)c1ccc2ccccc2n1`: the Potency in [1] was 11.9 µM (active) and 13.9 µM (active); in assay [3], 26.6 µM (active) and 22 µM (active); in assay [8], 49.6 µM (active). The Potency entry in assay [2] is “inactive”.

For `C=CC(=O)OCCn1c(=O)n(CCOC(=O)C=C)c(=O)n(CCOC(=O)C=C)c1=O`, the Potency is 13.7 µM (active) in [1], 38.6 µM (active) in assay [3], 13.8 µM (active) in [8] and 54.5 µM (active) in assay [6]. For the same compound, the Potency entry in assay [2] is “inactive”.

Take `CN(C)[C@@H]1C(=O)C(C(N)=O)=C(O)[C@@]2(O)C(=O)C3=C(O)c4c(O)ccc(Cl)c4[C@@H](O)[C@H]3C[C@@H]12`: the Potency result in [1], in assay [2], in assay [3], in assay [4], in [8] and in assay [6] was “inactive” throughout. The Potency entry in assay [7] and in [10] was “inactive” each time.

In the case of `CCc1cc(Cc2cc(CC)c(N)c(CC)c2)cc(CC)c1N`, the Potency result in [1] and in assay [3] was “inactive” in each case. Moreover, the Potency in assay [2] is 2.73 µM (active); in [9] it was 38.9 µM (active); in assay [6] it was 54.5 µM (active).

For `N/C(=N\N=C\c1ccc(Cl)cc1)N/N=C/c1ccc(Cl)cc1`, the Potency result in assay [1], in assay [3] and in assay [4] was “inactive” throughout. The Potency is 13.3 µM (active) in assay [2], 21.1 µM (active) in [8] and 29.8 µM (active) in assay [6].

With `CCCCCCCCCCCCCCCS(=O)(=O)Oc1ccccc1`, the Potency entry in assay [1], in assay [2], in assay [3], in assay [4], in [8] and in assay [6] was “inactive” in each case. For the same compound, in assay [7], the Potency entry was “inactive”.

Regarding `CN1CCN(CCC(=O)N2c3ccccc3Sc3ccc(C(F)(F)F)cc32)CC1`, the Potency entry in [1], in assay [2], in assay [4], in [7] and in assay [10] was “inactive” in each case. In addition, the Potency was 18.8 µM (active) in assay [3], 33.5 µM (active) in assay [8] and 29.8 µM (active) in [6].

In the case of `O=S1(=O)CC(Cl)(Cl)C(Cl)(Cl)C1`, the Potency in assay [1] is 2.17 µM (active); in assay [3] it was 13.7 µM (active); in assay [8], 5.49 µM (active); in assay [6], 4.33 µM (active); in [7] it was 1.95 µM (active). In addition, the Potency entry in assay [2] is “inactive”.

Take `CCCC(c1cc(C(C)(C)C)c(O)cc1C)c1cc(C(C)(C)C)c(O)cc1C`: the values for the Potency in assay [1], in [8] and in assay [6] were 49.2 µM (active), 17.6 µM (active) and 17.4 µM (active), respectively. For the same compound, the Potency entry in assay [2] and in [3] was “inactive” throughout.

With `N=C1C=CC(=C(c2ccc(N)cc2)c2ccc(N)cc2)C=C1`, the Potency in assay [1] is 8.63 µM (active); in [3] it was 17.2 µM (active); in [8], 6.92 µM (active); in [6], 61.1 µM (active); in assay [7], 30.9 µM (active). Besides, the Potency entry in assay [2] and in [4] was “inactive” in each case.

Consider `CCN(CCC#N)c1ccc(N=Nc2c(Cl)cc([N+](=O)[O-])cc2Cl)cc1`, for which the Potency is 24.3 µM (active) in [1] and 27.3 µM (active) in assay [3]. Also, the Potency result in assay [2], in [4], in [8], in assay [6] and in [7] was “inactive” each time.

For the compound `O=C1Cc2cc(CCN3CCN(c4nsc5ccccc45)CC3)c(Cl)cc2N1`, the Potency result in assay [1] was “inactive and 26.6 µM (active)”; in [2] it was 15 µM (active) and inactive. For the same compound, the Potency entry in assay [3], in assay [4] and in assay [7] was “inactive” in each case.

Take `CCCCCCCC[P+](CCCCCCCC)(CCCCCCCC)CCCCCCCC`: the Potency in [1] was 9.63 µM (active); in assay [3] it was 19.2 µM (active); in assay [8], 4.34 µM (active); in assay [6], 10.8 µM (active). Further, the Potency entry in assay [2] was “inactive”.

With `Cc1cc(CCN2CCN(c3nsc4ccccc34)CC2)cc2c1NC(=O)CC2(C)C`, the Potency in assay [1] is 24.3 µM (active); in [3], 27.3 µM (active); in [8] it was 19.5 µM (active); in assay [6], 21.7 µM (active). Moreover, in assay [2], the Potency entry is “inactive”.

For `CO[Si](CCCNc1ccccc1)(OC)OC`, the Potency result in [1], in [2], in [3], in assay [4], in assay [8] and in [10] was “inactive” each time.

For the compound `CCCCCCCCCCCCCCCC(=O)OC[C@H](O)[C@H]1OC(=O)C(O)=C1O`, the Potency result in [1], in [2], in assay [3], in assay [9] and in assay [6] was “inactive” in each case. Besides, the Potency in [7] is 49 µM (active).

As to `CSc1ccc(C(=O)c2[nH]c(=O)[nH]c2C)cc1`, the Potency entry in assay [1], in [2], in assay [3], in [8], in assay [5] and in [6] was “inactive” throughout. Besides, the Potency result in assay [7] and in assay [10] was “inactive” throughout.
